Only some compounds are listed: those with a hit (about 2.1% of all), similar ones and a draw of the others.
eIF4H FP inh: inhibitors of RNA binding by human eIF4H | Q15056 | eIF4H fluorescence polarization binding assay | inhibition, % at 35 µM | 0.94% of 290,000 active | AID 2012;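 note: calls also rest on retests at 20 µM and on dose response follow-up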
PABP FP inh: PABP-poly(A) binding inhibition; P11940; PABP-poly(A) RNA binding, fluorescence polarization; inhibition, % at 35 µM; 1% of 290,000 active;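 note: calls also rest on retests at 20 µM and on dose response follow-up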
CendR NRP1 mod: alters CendR peptide binding to human NRP-1 | O14786 | inhibition, % at 25 µM | FAM-RPARPAR peptide binding to NRP-1, fluorescence polarization | 0.85% of 360,000 active;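 active = inhibition or corrected inhibition above about 18%, plus a signal ratio from 0.5 to 1.5, limit read from the data, passing the limit was not always enough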
MLLE-PAM2 inh: blocks PAM2 peptide binding to the PABP1 MLLE domain; 0.36% of 360,000 active; inhibition, % at 20 µM; AID 588489; GST-MLLE / FITC-PAM2 fluorescence polarization; P11940; in the data active = inhibition above about 35%, passing the limit was not always enough;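 note: plate controls were DMSO wells with GST-MLLE for no effect and wells lacking GST-MLLE protein for full effect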
Active calls of the source: *. Unless noted, the rule behind the calls is not given here.

How did COc1ccc(NC(=O)Nc2ccc(OCc3ccccc3)cc2)cn1 do in these assays?
eIF4H FP inh: inconclusive; PABP FP inh: inconclusive; CendR NRP1 mod: 16; MLLE-PAM2 inh: 66*

What do the screens show for `Cc1[nH]nc2c(=S)[nH]c(=O)[nH]c12`?
CendR NRP1 mod: -5; MLLE-PAM2 inh: 40*

What do the screens show for `Cn1sccc1=O`?
CendR NRP1 mod: -4; MLLE-PAM2 inh: 37*

Results for COc1ccc(NC(=O)Nc2cc(C)cc(C)c2)cn1 ?
eIF4H FP inh: 50; PABP FP inh: 37; CendR NRP1 mod: 18; MLLE-PAM2 inh: 66*

What do the screens show for `CCCCCCC1NC(C(=O)O)CS1` (stereo unspecified)?
eIF4H FP inh: -2; PABP FP inh: -7; CendR NRP1 mod: 10; MLLE-PAM2 inh: 38*

What do the screens show for `O=C(O)O`?
eIF4H FP inh: 0.6*; PABP FP inh: 118

What do the screens show for `COc1ccccc1NS(=O)(=O)c1cc([N+](=O)[O-])ccc1N/N=C/c1sc(N2CCOCC2)nc1-c1ccccc1`?
eIF4H FP inh: 71*; PABP FP inh: active; CendR NRP1 mod: -214; MLLE-PAM2 inh: -157

What do the screens show for `COc1ccc(Cn2c(C3CC3)nc3ccc(NC(=O)c4cccnc4)cc3c2=O)cc1`?
eIF4H FP inh: 0; PABP FP inh: 4; CendR NRP1 mod: 32*; MLLE-PAM2 inh: -16

Results for Cc1ccc(S(=O)(=O)N(C)c2ccc(OC(=O)c3cc(=O)[nH]c4ccccc34)cc2)cc1 ?
CendR NRP1 mod: -16; MLLE-PAM2 inh: 1

How did Cc1ccc(NCC(=O)N2CCN(S(=O)(=O)c3ccccc3)CC2)cc1F do in these assays?
CendR NRP1 mod: 1; MLLE-PAM2 inh: 6

What do the screens show for `CCC(c1nnnn1CC1CCCO1)N(CCCO)Cc1cc2cccc(C)c2[nH]c1=O` (stereo unspecified)?
eIF4H FP inh: -12; PABP FP inh: 3; CendR NRP1 mod: -8; MLLE-PAM2 inh: 25

Results for COC(=O)CCCC1=CC2=CC(=O)C(C)(OC(=O)c3cccs3)C(=O)C2=CN1c1ccccc1 (stereo unspecified) ?
CendR NRP1 mod: 22; MLLE-PAM2 inh: -4

What do the screens show for `Cn1c(=O)c2c(-c3ccccc3)n(-c3cccc(O)c3)cc2n(C)c1=O`?
CendR NRP1 mod: 6; MLLE-PAM2 inh: 19

What do the screens show for `O=C1CC(=O)N(Cc2ccco2)C(=S)N1`?
eIF4H FP inh: 64*; PABP FP inh: 84*; CendR NRP1 mod: -162; MLLE-PAM2 inh: -118

How did COC(=O)/C(C(C)=O)=C(\C=C\N(C)C)N(C)C do in these assays?
eIF4H FP inh: 2; PABP FP inh: 3; CendR NRP1 mod: 0; MLLE-PAM2 inh: 4

What do the screens show for `O=C(O)c1cccc(-c2ccc(/C=C3/SC(=Nc4ccccc4)N(Cc4cccnc4)C3=O)o2)c1`?
eIF4H FP inh: 64*; PABP FP inh: 48*; CendR NRP1 mod: -67; MLLE-PAM2 inh: -10

Results for CC(=O)Nc1ccc(S(=O)(=O)NCc2ccc3[nH]c(C)cc3c2)cc1 ?
eIF4H FP inh: 5; PABP FP inh: -4; CendR NRP1 mod: 8; MLLE-PAM2 inh: 33

What do the screens show for `S=c1[nH]nc(COc2ccccc2)n1/N=C/C=C/c1ccccc1`?
eIF4H FP inh: 2; PABP FP inh: -14; CendR NRP1 mod: 0; MLLE-PAM2 inh: -81

Results for Cc1ccc(S(=O)(=O)N2CCC(C(N)=O)CC2)cc1[N+](=O)[O-] ?
eIF4H FP inh: 6; PABP FP inh: -1; CendR NRP1 mod: 27*; MLLE-PAM2 inh: 12

How did Cc1nc(NC(=O)C(C)(C)C)sc1C(=O)Cn1cc(CCCC#N)nn1 do in these assays?
CendR NRP1 mod: 1

How did CCOC(=O)c1nc(Nc2ccc(C)cc2)c2ccccc2n1 do in these assays?
eIF4H FP inh: 13; PABP FP inh: 11; CendR NRP1 mod: 4; MLLE-PAM2 inh: 60*

What do the screens show for `CCn1c(/C=C/c2cc[n+](C)cc2)nc2ccccc21`?
eIF4H FP inh: 46; PABP FP inh: 100*; CendR NRP1 mod: 1; MLLE-PAM2 inh: -11

Results for Cc1c(N=Cc2cc3c(cc2[N+](=O)[O-])OCO3)cccc1[N+](=O)[O-] ?
CendR NRP1 mod: 12; MLLE-PAM2 inh: 24

Results for Cc1ccc(C)c(NC(=O)c2ccc3c(c2)CCN3S(C)(=O)=O)c1 ?
CendR NRP1 mod: -2; MLLE-PAM2 inh: 12

How did CC1(COS(N)(=O)=O)CCCCC1 do in these assays?
eIF4H FP inh: -4; PABP FP inh: 3; CendR NRP1 mod: 21; MLLE-PAM2 inh: -5

What do the screens show for `Nc1nc2c(ncn2[C@@H]2O[C@H](CNCC3=Cc4cc(O)ccc4OC3)[C@@H](O)[C@H]2O)c(=O)[nH]1`?
CendR NRP1 mod: 6; MLLE-PAM2 inh: 2

How did N#Cc1cccc(NC(=O)c2cc(C3CCCCN3S(=O)(=O)c3cccc4cccnc34)on2)c1 (stereo unspecified) do in these assays?
CendR NRP1 mod: 4; MLLE-PAM2 inh: 3

What do the screens show for `COc1ccccc1N1CCN(C(=O)CC(NC(=O)c2ccccc2Cl)c2ccccc2)CC1` (stereo unspecified)?
CendR NRP1 mod: -1; MLLE-PAM2 inh: -62

What do the screens show for `COc1ccc(/C=C/C(=O)N(C)Cc2cccs2)cc1S(=O)(=O)N1CCOCC1`?
eIF4H FP inh: 6; PABP FP inh: -5; CendR NRP1 mod: 35*; MLLE-PAM2 inh: 18

How did O=C1CC(/C=C/c2ccco2)=Nc2ccccc2N1 do in these assays?
eIF4H FP inh: 95*; PABP FP inh: 113*; CendR NRP1 mod: 0; MLLE-PAM2 inh: 34

What do the screens show for `Cc1cc(C(=O)CN2C(=O)C3CC=CCC3C2=O)c(C)n1-c1ccccc1` (stereo unspecified)?
eIF4H FP inh: 6; PABP FP inh: 7; CendR NRP1 mod: 29*; MLLE-PAM2 inh: 1

Results for COc1ccc(C2C(C(=O)c3ccco3)=C(O)C(=O)N2c2nnc(C)s2)cc1OC (stereo unspecified) ?
eIF4H FP inh: inconclusive; PABP FP inh: inconclusive; CendR NRP1 mod: 1; MLLE-PAM2 inh: 44*

What do the screens show for `Cn1c(=O)oc2cc(S(=O)(=O)Nc3ccc(F)cc3)ccc21`?
eIF4H FP inh: -5; PABP FP inh: -1; CendR NRP1 mod: 2; MLLE-PAM2 inh: -4

Results for COc1ccc(C(=O)NC(=S)NCc2cccnc2)cc1[N+](=O)[O-] ?
eIF4H FP inh: -5; PABP FP inh: 7; CendR NRP1 mod: -2; MLLE-PAM2 inh: 38*

What do the screens show for `Cn1ccnc1C(O)(c1ccccc1)c1ccccc1`?
eIF4H FP inh: -4; PABP FP inh: 6; CendR NRP1 mod: 6; MLLE-PAM2 inh: 8

What do the screens show for `CC(/C=N/n1cnnc1)=C\c1ccco1`?
eIF4H FP inh: 72; PABP FP inh: active; CendR NRP1 mod: -13; MLLE-PAM2 inh: 2

Results for C=CCn1c(C)cc(C(=O)COc2ccc(C)nc2[N+](=O)[O-])c1C ?
eIF4H FP inh: inconclusive; PABP FP inh: 0; CendR NRP1 mod: -7; MLLE-PAM2 inh: -3

Results for Cc1nc2ccc(NC(=O)CSc3ccccc3)cc2s1 ?
CendR NRP1 mod: 3; MLLE-PAM2 inh: -4

Results for COc1cccc(/C=C2/CN(C)CC3=C2OC(N)=C(C#N)C3c2cccc(OC)c2)c1 (stereo unspecified) ?
eIF4H FP inh: 75*; PABP FP inh: 78*; CendR NRP1 mod: -38; MLLE-PAM2 inh: -47
